Experimental data: PubChem BioAssay AID1159580 (chemical genetic matrix, 2015)
Values joined by “and” are separate entries in the source; they are usually repeats but may differ in a detail not shown here. Equal values may be shown once. The whole screen tested about 5,500 compounds, of which about 2,000 (36%) were called active. Not shown: some 18% with an inconclusive outcome. No stated cut-off is given here; in the data, active means normalized growth mostly below about 0.91 (no sharp cut-off); inconclusive means no clear call, values can overlap the other calls; inactive means mostly above about 0.92. The list shows a part of the results.

Assay: chemical genetic growth profiling, strain panel (AID 1159580);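 further: tested at 20 µM; growth read once vehicle control cultures reached saturation at 30 °C; 1 = growth at the plate median or of vehicle wells; lower values mean less growth of the strain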
Conditions: S. cerevisiae deletion strains, growth OD

Measured: normalized growth

O=C(O)c1ccccc1C(=O)Nc1ccc(S(=O)(=O)Nc2nccs2)cc1
inactive: locus YAL013W, strain DEP1, active compounds read low 1.01 | locus YAL021C, strain ccr4, active compounds read low 0.977 | locus YAL026C, strain drs2, active compounds read low 0.986 | locus YAL030W, strain snc1, active compounds read low 0.987 | locus YBL061C, strain skt5, active compounds read low 0.968 | locus YBR009C, strain hhf1, active compounds read low 0.994 | locus YBR021W, strain FUR4, active compounds read low 1.01 | locus YBR023C, strain chs3, active compounds read low 0.966 | locus YBR171W, strain sec66, active compounds read low 0.978 | locus YBR229C, strain ROT2, active compounds read low 1 | locus YBR231C, strain swc5, active compounds read low 0.985 | locus YBR279W, strain paf1, active compounds read low 0.991 | locus YCL011C, strain gbp2, active compounds read low 0.978 | locus YCL016C, strain dcc1, active compounds read low 0.954 | locus YCL029C, strain bik1, active compounds read low 0.994 | locus YCL061C, strain MRC1, active compounds read low 0.971 | locus YCL069W, strain vba3, active compounds read low 0.988 | locus YCR088W, strain abp1, active compounds read low 0.987 | locus YDL005C, strain med2, active compounds read low 0.973 | locus YDL035C, strain GPR1, active compounds read low 1.02 | locus YDL040C, strain nat1, active compounds read low 0.977 | locus YDL074C, strain BRE1, active compounds read low 1.01 | locus YDL101C, strain DUN1, active compounds read low 1.01 | locus YDL134C, strain PPH21, active compounds read low 1 | locus YDL185W, strain tfp1, active compounds read low 0.995 | locus YDL192W, strain arf1, active compounds read low 0.998 | locus YDR001C, strain nth1, active compounds read low 0.987 | locus YDR069C, strain doa4, active compounds read low 0.975 | locus YDR101C, strain arx1, active compounds read low 0.984 | locus YDR137W, strain rgp1, active compounds read low 0.963 | locus YDR159W, strain sac3, active compounds read low 0.992 | locus YDR162C, strain NBP2, active compounds read low 1 | locus YDR195W, strain ref2 0.996 | locus YDR297W, strain sur2, active compounds read low 0.988 | locus YDR318W, strain mcm21, active compounds read low 0.999 | locus YDR334W, strain swr1, active compounds read low 0.966 | locus YDR335W, strain msn5, active compounds read low 0.984 | locus YDR388W, active compounds read low 0.993 | locus YDR392W, strain spt3, active compounds read low 0.93 | locus YDR502C, strain sam2, active compounds read low 1 | locus YEL003W, strain gim4, active compounds read low 1.01 | locus YEL037C, strain rad23, active compounds read low 0.981 | locus YEL061C, strain CIN8 (second series), active compounds read low 0.99 | locus YEL061C, strain CIN8, active compounds read low 1.01 | locus YER015W, strain faa2, active compounds read low 0.96 | locus YER016W, strain bim1, active compounds read low 0.993 | locus YER110C, active compounds read low 0.998 | locus YER111C, strain swi4, active compounds read low 0.973 | locus YER155C, strain BEM2 (second series), active compounds read low 0.981 | locus YER155C, strain BEM2, active compounds read low 0.995 | locus YER167W, strain BCK2, active compounds read low 0.996 | locus YFR010W, strain ubp6, active compounds read low 0.999 | locus YGL078C, strain dbp3, active compounds read low 0.994 | locus YGL086W, strain mad1, active compounds read low 0.991 | locus YGL167C, strain pmr1, active compounds read low 0.962 | locus YGL173C, strain kem1, active compounds read low 0.959 | locus YGL227W, strain vid30, active compounds read low 0.985 | locus YGL240W, strain doc1, active compounds read low 0.992 | locus YGL248W, strain PDE1, active compounds read low 1 | locus YGL253W, strain hxk2, active compounds read low 0.984 | locus YGR135W, strain pre9, active compounds read low 0.995 | locus YGR229C, strain SMI1, active compounds read low 1.01 | locus YGR252W, strain gcn5, active compounds read low 0.995 | locus YHR013C, strain ard1, active compounds read low 0.949 | locus YHR027C, strain rpn1, active compounds read low 0.977 | locus YHR030C, strain SLT2, active compounds read low 1 and 1.03 | locus YHR079C, strain IRE1 (second series), active compounds read low 0.995 | locus YHR079C, strain IRE1, active compounds read low 1.05 | locus YHR094C, strain hxt1, active compounds read low 0.994 | locus YHR129C, strain ARP1, active compounds read low 1 | locus YHR142W, strain chs7, active compounds read low 0.959 | locus YHR200W, strain rpn10, active compounds read low 0.995 | locus YIL066C, strain RNR3, active compounds read low 1.01 | locus YIL073C, strain SPO22, active compounds read low 1.01 | locus YIL125W, strain kgd1, active compounds read low 0.991 | locus YIR030C, strain dcg1, active compounds read low 0.993 | locus YJL092W, strain hpr5, active compounds read low 0.983 | locus YJL095W, strain BCK1 (second series), active compounds read low 0.982 | locus YJL095W, strain BCK1, active compounds read low 1.02 and 1.01 | locus YJL115W, strain asf1, active compounds read low 0.973 | locus YJL129C, strain trk1, active compounds read low 0.976 | locus YJL134W, strain LCB3, active compounds read low 1 | locus YJL154C, strain vps35, active compounds read low 0.979 | locus YJL164C, strain tpk1, active compounds read low 0.991 | locus YJL166W, strain qcr8, active compounds read low 0.985 | locus YJL168C, strain set2, active compounds read low 0.993 | locus YJL187C, strain SWE1 (second series), active compounds read low 1.02 | locus YJL187C, strain SWE1, active compounds read low 0.979 | locus YJR043C, strain POL32, active compounds read low 0.995
